Data from PubChem BioAssay (NCATS).
Inconclusive results are not listed. Entries that show only a call come without a potency. The source made the active and inactive calls. Calls follow the shape of the dose curve; as a rule, active = well fitted cell-killing curve with a large enough effect; inconclusive = small, poorly fitted or top-dose-only effect, or effect the other way; inactive = flat fitted curve, though single readings scatter.

These compounds were tested on Es-2 (assay: Primary qHTS to identify gynecologic anti-cancer compounds using libraries of approved drugs and bioactive compounds (AID 1345084; also: nearly all actives have a fitted effect of over 55% in size)). Details: Gynecologic cancer cell panel viability, ATPlite luminescence, 48 h; series mostly up to 57.5 µM.
How it was run: (§1)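 Cell viability after 48 h drug treatment, ATPlite luminescence readout; five doses.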
For `COc1cccc(C(=O)N2CCN(C(=O)COc3cccc(C)c3)CC2)c1OC`, the Potency was “inactive”. With `C=C[C@H]1C(O[C@@H]2O[C@H](CO)[C@@H](O)[C@H](O)[C@H]2O)OC=C2C(=O)N3CCc4c([nH]c5ccccc45)[C@H]3C[C@H]21` (some centres undefined) the Potency was “inactive”. For `C/C=C(/COC(=O)/C(C)=C/C)C(=O)OC(CC)c1ccc(OC)c(OC)c1` (centres undefined), the Potency was “inactive”. With `C=C1[C@H](OC(C)=O)[C@H]2[C@@H](OC(C)=O)[C@](C)(OC(C)=O)C[C@]2(OC(C)=O)C(=O)[C@H](C)/C=C/C(C)(C)C(=O)[C@H](OC(=O)C(C)C)[C@H]1OC(C)=O` the Potency was “inactive”. `C=CC(C)(C)C12C=C(OC)C(=O)N3C(C(C)C)C(=O)NC31N(OC)c1ccccc12` (centres undefined) was tested, and the Potency was “inactive”. With `C/C1=C\CC[C@]2(C)O[C@@H]2[C@H](O)[C@H](C(C)C)[C@H](OC(=O)/C=C/c2ccccc2)C1` the Potency was “inactive”. `c1ccc(N2CCN(CCc3nn[nH]n3)CC2)cc1` was tested, and the Potency was “inactive”. `C=C1CC2C(C)(CCC(=O)O)C(C(C)(C)O)CCC2(C)C2C(=O)OC(C)(C(=O)OC)C(=O)C12C` (centres undefined) was tested, and the Potency was “inactive”. `CC(C)=CCCC1(C)C=Cc2c(c(C)cc3c2[nH]c2ccccc23)O1` (centres undefined) was tested, and the Potency was “inactive”. In the case of `CC1(C)CC[C@]2(C(=O)O[C@@H]3O[C@H](CO[C@@H]4O[C@H](CO)[C@@H](O)[C@H](O)[C@H]4O[C@@H]4O[C@H](CO)[C@H](O)[C@H](O)[C@H]4O)[C@@H](O)[C@H](O[C@@H]4O[C@H](CO)[C@@H](O)[C@H](O)[C@H]4O)[C@H]3O)CC[C@]3(C)C(=CCC4[C@@]5(C)CC[C@H](O[C@@H]6OC[C@@H](O)[C@H](O)[C@H]6O)[C@@](C)(C(=O)O)C5CC[C@]43C)[C@@H]2C1` (some centres undefined), the activity change, negative = cytotoxicity is reported as 3.44% [at 6.55 µM] (inactive).

These compounds were tested on HeLa in the same assay as above. Details: Gynecologic cancer cell panel viability, ATPlite luminescence, 48 h; series mostly up to 57.5 µM.
How it was run: as §1
With `C/C(=C\CCC1(C)C2CCC(C2)C1(C)O)C(=O)O` (centres undefined) the Potency was “inactive”. `CC(=O)O[C@@H]1c2c3c(cc(O)c2C(=O)O[C@@H]1C)O[C@@]1(C)[C@@H](O)C[C@H]2C(C)(C)C(=O)C=C[C@]2(C)[C@@H]1C3` was tested, and the Potency was “inactive”. In the case of `COc1ccccc1Oc1ccc(N(Cc2cccnc2)S(=O)(=O)CC(F)(F)F)cc1`, the Potency is reported as “inactive”. For `CC(C)C(NC(=O)c1ccc2ccccc2n1)C(=O)NC(CC(=O)O)C(=O)COc1c(F)cccc1F` (centres undefined), the Potency was “inactive”. In the case of `CC(C)=CCC[C@](C)(O)[C@H]1CC[C@]2(C)[C@@H]1[C@H](O)CC1[C@@]3(C)CC[C@H](O)C(C)(C)C3[C@@H](O[C@@H]3O[C@H](CO)[C@@H](O)[C@H](O)[C@H]3O[C@@H]3OC[C@@H](O)[C@H](O)[C@H]3O)C[C@]12C` (some centres undefined), the Potency is reported as “inactive”. With `C=CC[C@]12C[C@@H](OC)C(=O)C(OC)=C1O[C@@H](c1cc(OC)c3c(c1)OCO3)[C@@H]2C` the Potency was “inactive”. For `CC(C)O[C@@H]1O[C@H](CO)[C@@H](O)[C@H](O)[C@H]1O`, the Potency was “inactive”. With `C[C@@H]1CN(Cc2ncccn2)C[C@H]1c1nc2c(cnn2C2CCOCC2)c(=O)[nH]1` the Potency was “inactive”. `CN[C@H](CC(C)C)C(=O)N[C@H]1C(=O)N[C@@H](CC(N)=O)C(=O)N[C@H]2C(=O)N[C@H]3C(=O)N[C@H](C(=O)N[C@H](C(=O)O)c4cc(O)cc(O)c4-c4cc3ccc4O)[C@H](O[C@H]3C[C@](C)(N)[C@@H](O)[C@H](C)O3)c3ccc(c(Cl)c3)Oc3cc2cc(c3O[C@@H]2O[C@H](CO)[C@@H](O)[C@H](O)[C@H]2O[C@H]2C[C@](C)(NCc3ccc(-c4ccc(Cl)cc4)cc3)[C@@H](O)[C@H](C)O2)Oc2ccc(cc2Cl)[C@H]1O` was tested, and the Potency was “inactive”. In the case of `C=C1CC[C@H]2[C@@](C)(CCC(O)[C@@]2(C)CO)[C@@H]1CCC1=CCOC1=O` (some centres undefined), the Potency is reported as “inactive”. In the case of `CC1CCC2(C=O)C(CO)=CCCC2C1(C)CC(=O)O` (centres undefined), the Potency is reported as “inactive”. `C=CC1(C)C=C2CCC3C(C)(C)C(O[C@@H]4O[C@@H](CO)[C@H](O)[C@H]4O)CCC3(C)C2CC1O[C@@H]1O[C@H](C)[C@H](O)[C@H](O)[C@H]1O` (some centres undefined) was tested, and the Potency was “inactive”. `C/C(=C\CC[C@@H](C)[C@H]1CC(O)[C@@]2(C)C3CC[C@H]4C(C)(C)[C@@H](OC5OCC(O)C(O)C5OC5OC(CO)C(O)C(O)C5O)CC[C@@]45C[C@@]35CC(O)[C@]12C)C(=O)O` (some centres undefined) was tested, and the Potency was “inactive”. With `CC(C)(C)NCCCNC(=O)c1cccc(Br)c1` the Potency was “inactive”. `CC(=O)OC1C[C@]2(C)C(O)CC(C)=C[C@H](OC(=O)c3ccc(O)cc3)C2[C@]1(O)C(C)C` (some centres undefined) was tested, and the Potency was “inactive”. With `C=C1CC[C@@H]2[C@](C)(CO[C@@H]3O[C@H](CO)[C@@H](O)[C@H](O)[C@H]3O)[C@H](O)CC[C@@]2(C)[C@@H]1C/C=C1/C(=O)OC[C@H]1O` the Potency was “inactive”. With `COC(=O)/C=C/C12COC(C)(C)C1C(O)C(OC(C)=O)C1(C)C2CCC2(C)C(c3ccoc3)OC(=O)C3OC321` (centres undefined) the Potency was “inactive”. For `CC1CC(=O)C2=C(CCC3(O)C(O)c4c(O)cccc4C(=O)C23O)C1` (centres undefined), the Potency was “inactive”. `COC(=O)c1ccccc1O[C@@H]1O[C@H](CO)[C@@H](O)[C@H](O)[C@H]1O[C@@H]1O[C@@H](C)[C@H](O)[C@@H](O)[C@H]1O` was tested, and the Potency was “inactive”. With `CCc1ccc(Cc2ccc3c(c2)[C@]2(OC3)O[C@H](CO)[C@@H](O)[C@H](O)[C@H]2O)cc1` the Potency was “inactive”. `OC[C@H]1O[C@@H](Oc2ccccc2)[C@H](O)[C@@H](O)[C@@H]1O` was tested, and the Potency was “inactive”. For `COc1cc2c(cc1OC)CC(=O)N(CCCNC[C@H]1Cc3cc(OC)c(OC)cc31)CC2`, the Potency was “inactive”. For `COc1cc(O)c([C@@H](CC(=O)N2CC(C)CC(C)C2)c2ccc3c(c2)OCO3)c(OC)c1` (some centres undefined), the Potency was “inactive”. `C=CC/C=C\C/C=C\CCCCCCCc1cccc(O)c1C(=O)O` was tested, and the Potency was “inactive”. With `Cc1ccc(-c2ccc3c(ccc4sc5c(c43)NC[C@@H](C)NC5=O)n2)cn1` the Potency was “inactive”. For `C[C@@H]1C(=O)OC[C@H]2C(C(=O)O)=C[C@@H]3CC(C)(C)C[C@]312`, the Potency was “inactive”. `C[C@H]1CC(=O)Nc2cccc(-c3cnn(C(C)(C)C)c3)c2N1` was tested, and the Potency was “inactive”. `COC(=O)C(C)C1CCC2(C)C(=O)C=CC(C)(O)C2C1O` (centres undefined) was tested, and the Potency was “inactive”. With `CC(=O)O[C@@H]1[C@@H](OC(=O)/C=C/c2ccccc2)[C@@H](OC(C)=O)[C@H](O[C@H]2[C@@H]3C=CO[C@@H](O[C@@H]4O[C@H](CO)[C@@H](O)[C@H](O)[C@H]4O)[C@@H]3[C@@]3(CO)O[C@@H]23)O[C@H]1C` the Potency was “inactive”. In the case of `COc1cccc(C(=O)N2CCN(C(=O)COc3cccc(C)c3)CC2)c1OC`, the Potency is reported as “inactive”. `C=C[C@H]1C(O[C@@H]2O[C@H](CO)[C@@H](O)[C@H](O)[C@H]2O)OC=C2C(=O)N3CCc4c([nH]c5ccccc45)[C@H]3C[C@H]21` (some centres undefined) was tested, and the Potency was “inactive”. `C/C=C(/COC(=O)/C(C)=C/C)C(=O)OC(CC)c1ccc(OC)c(OC)c1` (centres undefined) was tested, and the Potency was “inactive”. In the case of `C=C1[C@H](OC(C)=O)[C@H]2[C@@H](OC(C)=O)[C@](C)(OC(C)=O)C[C@]2(OC(C)=O)C(=O)[C@H](C)/C=C/C(C)(C)C(=O)[C@H](OC(=O)C(C)C)[C@H]1OC(C)=O`, the Potency is reported as “inactive”. `C=CC(C)(C)C12C=C(OC)C(=O)N3C(C(C)C)C(=O)NC31N(OC)c1ccccc12` (centres undefined) was tested, and the Potency was “inactive”. `C/C1=C\CC[C@]2(C)O[C@@H]2[C@H](O)[C@H](C(C)C)[C@H](OC(=O)/C=C/c2ccccc2)C1` was tested, and the Potency was “inactive”. With `c1ccc(N2CCN(CCc3nn[nH]n3)CC2)cc1` the Potency was “inactive”. In the case of `C=C1CC2C(C)(CCC(=O)O)C(C(C)(C)O)CCC2(C)C2C(=O)OC(C)(C(=O)OC)C(=O)C12C` (centres undefined), the Potency is reported as “inactive”. With `CC(C)=CCCC1(C)C=Cc2c(c(C)cc3c2[nH]c2ccccc23)O1` (centres undefined) the Potency was “inactive”. With `CC1(C)CC[C@]2(C(=O)O[C@@H]3O[C@H](CO[C@@H]4O[C@H](CO)[C@@H](O)[C@H](O)[C@H]4O[C@@H]4O[C@H](CO)[C@H](O)[C@H](O)[C@H]4O)[C@@H](O)[C@H](O[C@@H]4O[C@H](CO)[C@@H](O)[C@H](O)[C@H]4O)[C@H]3O)CC[C@]3(C)C(=CCC4[C@@]5(C)CC[C@H](O[C@@H]6OC[C@@H](O)[C@H](O)[C@H]6O)[C@@](C)(C(=O)O)C5CC[C@]43C)[C@@H]2C1` (some centres undefined) the activity change, negative = cytotoxicity was 0.826% [at 6.55 µM] (inactive).
